Source: PubChem BioAssay (NCATS)
Results filed as inconclusive are left out. The source made the active and inactive calls. Calls follow the shape of the dose curve; as a rule, active = well fitted curve in the direction sought with a large enough effect; inconclusive = small, poorly fitted or top-dose-only effect, or another doubt; inactive = no such curve, though single readings can be large; an effect the other way counts as inactive or inconclusive.

Legend:
[1] = Quantitative High-Throughput drug screen in 47 multiple myeloma cell lines against the NCATS MIPE library collection: MOLP8_DSMZ cell viability assay (AID 1918977); also: nearly all actives have a fitted effect of over 45% in size
Method in brief: (§1)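 ATP-based luminescence (CellTiter-Glo, 5 min RT incubation) quantified surviving cells following two days' treatment with MIPE 4.0 agents at 37 °C, 5% CO2.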

[2] = Quantitative High-Throughput drug screen in 47 multiple myeloma cell lines against the NCATS MIPE library collection: MM1S_ATCC cell viability assay (AID 1918980); also: nearly all actives have a fitted effect of over 45% in size
Method in brief: as §1

[3] = Quantitative High-Throughput drug screen in 47 multiple myeloma cell lines against the NCATS MIPE library collection: KMS28PE_JCRB cell viability assay (AID 1918983); also: nearly all actives have a fitted effect of over 35% in size
Method in brief: as §1

[4] = Quantitative High-Throughput drug screen in 47 multiple myeloma cell lines against the NCATS MIPE library collection: KMS34_JCRB cell viability assay (AID 1918985); also: nearly all actives have a fitted effect of over 40% in size
Method in brief: as §1

[5] = Quantitative High-Throughput drug screen in 47 multiple myeloma cell lines against the NCATS MIPE library collection: OCIMY7_PLB cell viability assay (AID 1918987); conditions: OCI-MY7 myeloma viability, CellTiter-Glo ATP, 48 h; viability (% of DMSO): at 45.8 µM; also: nearly all actives have a fitted effect of over 65% in size
Method in brief: as §1

[6] = Quantitative High-Throughput drug screen in 47 multiple myeloma cell lines against the NCATS MIPE library collection: OCIMY5_PLB cell viability assay (AID 1918988); also: nearly all actives have a fitted effect of over 65% in size
Method in brief: as §1

[7] = Quantitative High-Throughput drug screen in 47 multiple myeloma cell lines against the NCATS MIPE library collection: OPM1_PLB cell viability assay (AID 1918989); also: nearly all actives have a fitted effect of over 40% in size
Method in brief: as §1

[8] = Quantitative High-Throughput drug screen in 47 multiple myeloma cell lines against the NCATS MIPE library collection: U266_ATCC cell viability assay (AID 1919864); also: nearly all actives have a fitted effect of over 35% in size
Method in brief: as §1

[9] = Quantitative High-Throughput drug screen in 47 multiple myeloma cell lines against the NCATS MIPE library collection: XG6_PLB cell viability assay (AID 1919865); also: nearly all actives have a fitted effect of over 40% in size
Method in brief: as §1

[10] = Quantitative High-Throughput drug screen in 47 multiple myeloma cell lines against the NCATS MIPE library collection: PE2_PLB cell viability assay (AID 1919869); also: nearly all actives have a fitted effect of over 35% in size
Method in brief: as §1

[11] = Quantitative High-Throughput drug screen in 47 multiple myeloma cell lines against the NCATS MIPE library collection: NCIH929_DSMZ cell viability assay (AID 1918978); also: nearly all actives have a fitted effect of over 35% in size
Method in brief: as §1

[12] = Quantitative High-Throughput drug screen in 47 multiple myeloma cell lines against the NCATS MIPE library collection: OCIMY1_PLB cell viability assay (AID 1918979); also: nearly all actives have a fitted effect of over 35% in size; as to viability: series mostly up to about 46 µM
Method in brief: as §1

[13] = Quantitative High-Throughput drug screen in 47 multiple myeloma cell lines against the NCATS MIPE library collection: MM1R_ATCC cell viability assay (AID 1918981); also: nearly all actives have a fitted effect of over 35% in size
Method in brief: as §1

[14] = Quantitative High-Throughput drug screen in 47 multiple myeloma cell lines against the NCATS MIPE library collection: LP1_DSMZ cell viability assay (AID 1918982); also: nearly all actives have a fitted effect of over 35% in size
Method in brief: as §1

[15] = Quantitative High-Throughput drug screen in 47 multiple myeloma cell lines against the NCATS MIPE library collection: L363_DSMZ cell viability assay (AID 1918984); also: nearly all actives have a fitted effect of over 40% in size
Method in brief: as §1

[16] = Quantitative High-Throughput drug screen in 47 multiple myeloma cell lines against the NCATS MIPE library collection: XG1_PLB cell viability assay (AID 1919866); also: nearly all actives have a fitted effect of over 35% in size
Method in brief: as §1

[17] = Quantitative High-Throughput drug screen in 47 multiple myeloma cell lines against the NCATS MIPE library collection: VP6_DJ cell viability assay (AID 1919867); also: nearly all actives have a fitted effect of over 40% in size
Method in brief: as §1

[18] = Quantitative High-Throughput drug screen in 47 multiple myeloma cell lines against the NCATS MIPE library collection: UTMC2_PLB cell viability assay (AID 1919868); conditions: CellTiter-Glo ATP luminescence, 48 h; viability (% of DMSO control): at 45.8 µM; also: nearly all actives have a fitted effect of over 55% in size
Method in brief: as §1

[19] = Quantitative High-Throughput drug screen in 47 multiple myeloma cell lines against the NCATS MIPE library collection: PCM6_Riken cell viability assay (AID 1919870); also: nearly all actives have a fitted effect of over 30% in size
Method in brief: as §1

[20] = Quantitative High-Throughput drug screen in 47 multiple myeloma cell lines against the NCATS MIPE library collection: SKMM1_PLB cell viability assay (AID 1919863); conditions: SKMM1 myeloma viability, CellTiter-Glo ATP, 48 h; viability: stronger effect = lower value; also: nearly all actives have a fitted effect of over 35% in size
Method in brief: as §1

Measured: Potency
Potency is read from the fitted curve at half-maximal effect.

Oc1ccc(C2=Cc3ccc(O)cc3OC2)cc1
active: [1] 2.35 µM | [2] 3.32 µM | [3] 18.7 µM | [4] 0.662 µM | [5] 1.32 µM | [6] 2.96 µM | [7] 1.48 µM | [8] 5.9 µM | [9] 1.32 µM | [10] 9.35 µM

COc1ccc(C2Sc3ccccc3N(CCN(C)C)C(=O)C2OC(C)=O)cc1 (stereo not given)
active: [2] 18.7 µM | [14] 0.0017 µM | [6] 10.5 µM | [8] 16.6 µM | [18] 16.6 µM
inactive: [11] | [12] | [13] | [15] | [4] | [7] | [9] | [16] | [17] | [10] | [19]

C[C@@H]1CCN(C(=O)CC#N)C[C@H]1N(C)c1ncnc2[nH]ccc12
active: [6] 13.2 µM
inactive: [1] | [12] | [14] | [3] | [7] | [18] | [19]

O=C(O)C=Cc1ccc(O)c(O)c1
inactive: [18] | [19]
active: [1] 20.9 µM | [12] 10.5 µM | [2] 9.35 µM | [13] 23.5 µM | [3] 2.96 µM | [15] 16.6 µM | [5] 16.6 µM | [6] 18.7 µM | [7] 16.6 µM | [8] 14.8 µM | [10] 16.6 µM

NS(=O)(=O)c1ccc(NC2=CC(=O)c3ccccc3C2=O)cc1
active: [14] 2.35 µM | [5] 2.09 µM | [6] 4.69 µM | [7] 6.62 µM | [20] 4.69 µM | [17] 5.9 µM | [10] 14.8 µM
inactive: [1] | [12] | [3]

Cc1c(O)cccc1C(=O)N[C@@H](CSc1ccccc1)[C@H](O)CN1C[C@H]2CCCC[C@@H]2C[C@@H]1C(=O)NC(C)(C)C
active: [11] 23.5 µM | [12] 20.9 µM | [2] 20.9 µM | [13] 18.7 µM | [14] 20.9 µM | [4] 18.7 µM | [5] 14.8 µM | [6] 23.5 µM | [7] 18.7 µM | [20] 20.9 µM | [8] 18.7 µM | [9] 29.6 µM | [16] 23.5 µM | [18] 23.5 µM | [10] 26.4 µM | [19] 18.7 µM

CC#CCn1c(N2CCC[C@@H](N)C2)nc2c1c(=O)n(Cc1nc(C)c3ccccc3n1)c(=O)n2C
inactive: [1] | [12] | [14] | [3] | [9] | [19]
active: [2] 20.9 µM | [4] 4.18 µM | [6] 26.4 µM

N[C@@]1(C(=O)O)CS(=O)(=O)[C@H]2[C@H](C(=O)O)[C@H]21
active: [2] 3.72 µM | [8] 4.18 µM
inactive: [1] | [12] | [4]

CC(C)C(=O)Oc1ccc(CO)cc1[C@H](CCN(C(C)C)C(C)C)c1ccccc1
active: [4] 18.7 µM
inactive: [11] | [12] | [2] | [13] | [14] | [16] | [10] | [19]

CS(=O)c1ccc(-c2nc(-c3ccc(F)cc3)c(-c3ccncc3)[nH]2)cc1 (stereo not given)
active: [11] 5.4 µM | [2] 38.2 µM | [15] 24.1 µM | [5] 9.59 µM | [6] 19.1 µM | [7] 48.1 µM | [9] 42.9 µM | [16] 38.2 µM | [17] 7.62 µM | [18] 34 µM | [10] 30.3 µM
inactive: [12] | [3]

Cc1ccc(C(=O)Nc2cccc(C(F)(F)F)c2)cc1Nc1nc(-c2cccnc2)nc2c1cnn2C
active: [11] 14.8 µM | [12] 16.6 µM | [13] 18.7 µM | [14] 16.6 µM | [3] 26.4 µM | [4] 16.6 µM | [6] 10.5 µM | [20] 14.8 µM | [8] 8.33 µM | [9] 4.69 µM | [18] 11.8 µM | [10] 9.35 µM | [19] 20.9 µM

CC[C@@]1(O)C[C@H](O[C@H]2C[C@H](N(C)C)[C@H](O[C@H]3C[C@H](O)[C@H](O[C@H]4CCC(=O)[C@H](C)O4)[C@H](C)O3)[C@H](C)O2)c2c(cc3c(c2O)C(=O)c2c(O)cccc2C3=O)[C@@H]1C(=O)OC
active: [11] 0.264 µM | [12] 1.66 µM | [2] 0.187 µM | [14] 1.05 µM | [3] 0.418 µM | [4] 2.09 µM | [5] 0.372 µM | [6] 0.0935 µM | [7] 0.833 µM | [20] 0.833 µM | [8] 0.418 µM | [9] 0.296 µM | [16] 0.132 µM | [17] 0.59 µM | [18] 0.187 µM | [10] 0.526 µM | [19] 1.05 µM

Cc1nc(N)sc1-c1ccnc(Nc2ccc(N3CCOCC3)cc2)n1
active: [11] 7.43 µM | [12] 16.6 µM | [2] 18.7 µM | [14] 20.9 µM | [3] 16.6 µM | [15] 2.96 µM | [4] 1.05 µM | [5] 1.05 µM | [6] 5.26 µM | [7] 4.18 µM | [8] 23.5 µM | [9] 4.69 µM | [17] 3.32 µM | [18] 0.59 µM | [10] 3.32 µM | [19] 6.62 µM
